Assay results published in ChEMBL document CHEMBL5308541, “MAIP: An Open-Source Tool to Enrich High-Throughput Screening Output and Identify Novel, Druglike Molecules with Antimalarial Activity” (ACS Med Chem Lett, 2023).
Out of some 4,800 compounds screened, about 420 (8.8%) showed an effect of 50% or more. The full list was thinned out, with strong results kept by preference.

The compounds below were run on Plasmodium falciparum (assay: Confirmatory screen in NF54 nanoGlo assay, in single point, at 2uM, 72h). Conditions: timepoint 72 hour.
Format: functional, Erythrocyte

SMILES	% Inhibition [%]
CN(C)CC12CNCC1CN(c1ccnc3cc(Cl)ccc13)C2 (stereo not drawn)	98
Fc1ccc(N2CC[C@H](CN3CCC(c4c[nH]c5ccccc45)(c4c[nH]c5ccccc45)CC3)C2)cc1	97
CC(C)(C)c1ccc(CNC[C@H](O)c2ccc(F)cc2F)cc1	95
CN1CCN(c2ccc(C(F)(F)F)cc2NCc2cnc[nH]2)CC1	62
Cc1ccc(CNc2ncnc(N)c2Cl)c(N2CCCC2)n1	50
CN1C2CCC1CC(OC(=O)C1CCC(C(=O)OC3CC4CCC(C3)N4C)(c3ccccc3)c3ccccc31)C2 (stereo not drawn)	49
CN1CCC(N(C)c2ccccc2CNC[C@@H](O)c2cccc(Cl)c2)CC1	23
O[C@@H](CNCc1ccc2c(c1)CCO2)c1ccc(F)c(F)c1	61
